The source of these data is PubChem BioAssay (EPA / NIEHS).

Assay [1] concerns the target human Retinoic Acid Receptor gamma (RARg), RARG (gene 5916) (UniProt P13631). Put plainly: ATG_RARg_TRANS: Attagene TRANS-FACTORIAL HepG2 Assay for human Retinoic Acid Receptor gamma (RARg) (AID 2283009; active means hit-call score of the fitted dose curve at least 0.9, where 1 is the maximum). The essentials: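 Transient transfection of HepG2 with multi-reporter constructs, then 24 h chemical treatment. Total RNA isolated, reverse-transcribed, PCR-amplified, fluorescently labelled and resolved by capillary electrophoresis; activity scored as mRNA induction versus DMSO.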

Assay [2] deals with Retinoic acid receptor RXR-alpha (Homo sapiens) (UniProt P19793). Put plainly: ATG_RXRa_TRANS: Attagene TRANS-FACTORIAL HepG2 Assay for human Retinoid X Receptor alpha (RXRa) (AID 2283012; active means hit-call score of the fitted dose curve at least 0.9, where 1 is the maximum). An outline of the steps: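 Transient transfection of human HepG2 with multiple GAL4-UAS reporter constructs; 24 h compound exposure; total RNA isolated, reverse-transcribed, PCR-amplified, 6-FAM labelled, HpaI-cut, resolved by capillary electrophoresis. Positive-direction fit versus DMSO.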

In assay [3] the target is human Thyroid Receptor alpha (THRa1), THRA (gene 7067) (UniProt P10827). Put plainly: ATG_THRa1_TRANS: Attagene TRANS-FACTORIAL HepG2 Assay for human Thyroid Receptor alpha (THRa1) (AID 2283014; active means hit-call score of the fitted dose curve at least 0.9, where 1 is the maximum). The essentials:
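HepG2 cells transiently transfected with multiplexed GAL4-UAS reporter units for exogenous chimeric THRa1-Gal4; reporter mRNA measured 24 h after dosing by RT-PCR, 6-FAM labelling, HpaI digestion and capillary electrophoresis. Gain-of-signal fitted versus DMSO baseline.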

Read-out in assay [4]: E-selectin (Homo sapiens) (UniProt P16581)
Description: BSK_3C_Eselectin: BioMAP Diversity Plus: 3C Assay for Eselectin Biomarker Activity (AID 2283015).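 On outcome: cell surface E-selectin protein quantified by ELISA 24 h after dosing.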 The settings on record: primary human endothelial cells (HUVEC); actives raise or lower the signal. An outline of the steps:
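Primary human umbilical vein endothelial cells (3C system) were dosed with chemical and cell-surface E-selectin measured by ELISA 24 h later. Bidirectional curve fitting used DMSO as negative control and baseline.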

Read-out in assay [5]: Interleukin-1 alpha (IL1a), IL1A (gene 3552)
Description: BSK_BE3C_IL1a: BioMAP Diversity Plus: BE3C Assay for Interleukin-1 alpha (IL1a) Biomarker Activity (AID 2283016). The settings on record: primary human bronchial epithelial cells; actives raise or lower the signal. An outline of the steps: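 BE3C primary human bronchial epithelium; cpd 24 h; IL-1a by ELISA; bidirectional fit vs DMSO; parallel SRB (0.1% SRB, 10% TCA fix, 560 nm) for cytotoxicity.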

Read-out in assay [6]: Monocyte Chemoattractant Protein-1 (MCP1), CCL2 (gene 6347)
Put plainly: BSK_3C_MCP1: BioMAP Diversity Plus: 3C Assay for Monocyte Chemoattractant Protein-1 (MCP1) Biomarker Activity (AID 2283017). The note with it: primary human endothelial cells (HUVEC); actives raise or lower the signal. An outline of the steps: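 Primary human umbilical vein endothelial cells (3C system) were exposed to test chemical for 24 h, after which MCP-1 was quantified by ELISA. Activity was fitted bidirectionally against DMSO as negative control and baseline.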

Read-out in assay [7]: Human Leukocyte Antigen - DR isotype (HLADR), HLA-DRA (gene 3122)
Description: BSK_3C_HLADR: BioMAP Diversity Plus: 3C Assay for Human Leukocyte Antigen - DR isotype (HLADR) Biomarker Activity (AID 2283019).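 On outcome: ELISA of cell-surface HLA-DR on HUVEC 24 h after dosing.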 The settings on record: primary human endothelial cells (HUVEC); actives raise or lower the signal. The essentials:
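Primary human umbilical vein endothelial cells (3C system) were dosed with compound and cell-surface HLA-DR was quantified by ELISA at 24 h. Activity was fitted bidirectionally against DMSO as negative control and baseline.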

Read-out in assay [8]: Interleukin-8 (IL8), CXCL8 (gene 3576)
Put plainly: BSK_3C_IL8: BioMAP Diversity Plus: 3C Assay for Interleukin-8 (IL8) Biomarker Activity (AID 2283020). The note with it: primary human endothelial cells (HUVEC); actives raise or lower the signal. The essentials: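 ELISA read-out of IL-8 from human umbilical vein endothelium, measured 24 h after chemical dosing. Activity is expressed relative to DMSO negative control, with both increases and decreases fitted.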

Read-out in assay [9]: Monokine induced gamma interferon (MIG), CXCL9 (gene 4283)
Put plainly: BSK_3C_MIG: BioMAP Diversity Plus: 3C Assay for Monokine induced gamma interferon (MIG) Biomarker Activity (AID 2283021).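 On AC50: MIG protein level measured by immunoassay in the treated endothelial cultures.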 The note with it: primary human endothelial cells (HUVEC); actives raise or lower the signal. The essentials: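 Read-out is ELISA detection of MIG on human umbilical vein endothelial cells, taken 24 h after dosing. Gain or loss of signal was scored relative to DMSO controls using bidirectional curve fitting.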

Assay [10] deals with human Vitamin D Receptor (VDR), VDR (gene 7421) (UniProt P11473). Put plainly: ATG_VDR_TRANS: Attagene TRANS-FACTORIAL HepG2 Assay for human Vitamin D Receptor (VDR) (AID 2283022; active means hit-call score of the fitted dose curve at least 0.9, where 1 is the maximum). An outline of the steps: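 HepG2 cells were transiently transfected with multiple GAL4-UAS reporter units, so signal reflects exogenous chimeric receptor-Gal4 activity. After 24 h compound exposure, reporter mRNA was measured by RT-PCR, fluorescent labelling and capillary electrophoresis, fitted for gain of signal versus DMSO.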

Assay [11] is described as follows: BSK_3C_SRB: Viability Assessment in the BioMAP Diversity Plus: 3C Assay (AID 2283023).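 Further: fitted both ways against DMSO so a hit may be signal rise or drop.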 The settings on record: primary human endothelial cells (HUVEC). An outline of the steps:
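Primary human umbilical vein endothelial cells in the 3C system were read 24 h after compound dosing. Total protein was stained with 0.1% sulforhodamine B after 10% TCA fixation and read at 560 nm, with bidirectional fitting against DMSO as baseline.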

Read-out in assay [12]: Matrix Metallopeptidase 1 (MMP1), MMP1 (gene 4312)
Description: BSK_BE3C_MMP1: BioMAP Diversity Plus: BE3C Assay for Matrix Metallopeptidase 1 (MMP1) Biomarker Activity (AID 2283024). The note with it: primary human bronchial epithelial cells; actives raise or lower the signal. The essentials: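 Human bronchial epithelial cells (BE3C system) exposed to compound for 24 h; MMP1 then quantified by ELISA. Activity was fitted in both directions relative to DMSO.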

Read-out in assay [13]: Pselectin, SELP (gene 6403)
Description: BSK_4H_Pselectin: BioMAP Diversity Plus: 4H Assay for Pselectin Biomarker Activity (AID 2283026). The settings on record: primary human endothelial cells (HUVEC); actives raise or lower the signal. The essentials:
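ELISA read-out of P-selectin on human umbilical vein endothelium after 24 h of dosing. Values derive from bidirectional fitting relative to DMSO. Parallel SRB protein staining flagged overt cytotoxicity.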

A short description of assay [14]: BSK_4H_SRB: Viability Assessment in the BioMAP Diversity Plus: 4H Assay (AID 2283027).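 Further: cells exposed to compound for 24 h before staining.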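 On AC50: curves fitted both ways versus DMSO so AC50 may be loss or gain.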 The settings on record: primary human endothelial cells (HUVEC). The essentials: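 Human umbilical vein endothelial cells, 24 h after chemical dosing; total protein measured by 0.1% sulforhodamine B staining after 10% TCA fixation, read at 560 nm. Bidirectional fitting against DMSO.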

The nature of assay [15]: BSK_BE3C_SRB: Viability Assessment in the BioMAP Diversity Plus: BE3C Assay (AID 2283028).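 On AC50: fitted both ways so AC50 may mark signal gain or loss versus DMSO.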 The note with it: primary human bronchial epithelial cells. An outline of the steps:
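Human primary bronchial epithelial cells were exposed to test chemicals for 24 h. Total protein in parallel cultures was then measured by staining with 0.1% sulforhodamine B after 10% TCA fixation, with absorbance read at 560 nm. Activity was fitted bidirectionally against DMSO.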

Read-out in assay [16]: Thrombomodulin, THBD (gene 7056)
Put plainly: BSK_3C_Thrombomodulin: BioMAP Diversity Plus: 3C Assay for Thrombomodulin Biomarker Activity (AID 2283029). The settings on record: primary human endothelial cells (HUVEC); actives raise or lower the signal. An outline of the steps:
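Read-out is ELISA of thrombomodulin on human umbilical vein endothelium 24 h after chemical dosing. Gain or loss of signal is scored relative to DMSO. Overt cytotoxicity is checked in parallel cultures by sulforhodamine B staining.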

Assay [17] addresses human RAR-related Orphan Receptor gamma (RORg), RORC (gene 6097) (UniProt P51449). Put plainly: ATG_RORg_TRANS: Attagene TRANS-FACTORIAL HepG2 Assay for human RAR-related Orphan Receptor gamma (RORg) (AID 2283011; active means hit-call score of the fitted dose curve at least 0.9, where 1 is the maximum). The essentials:
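Readout: reporter transcript induction (RT-PCR, fluorescent primer extension, capillary electrophoresis) after 24 h compound exposure of transiently transfected HepG2 cells carrying a RORg-Gal4 chimera and GAL4-UAS reporters; DMSO served as baseline, with increasing signal fitted.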

Assay [18] has as its target human Retinoid X Receptor beta (RXRb), RXRB (gene 6257) (UniProt P28702). Put plainly: ATG_RXRb_TRANS: Attagene TRANS-FACTORIAL HepG2 Assay for human Retinoid X Receptor beta (RXRb) (AID 2283013; active means hit-call score of the fitted dose curve at least 0.9, where 1 is the maximum). The essentials:
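Transfect HepG2 with GAL4-UAS multi-reporter constructs (chimeric NR-Gal4, TRANS format); dose compound 24 h; isolate RNA, RT-PCR, FAM primer extension, HpaI digest; quantify by capillary electrophoresis; positive direction vs DMSO.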

Assay [19] in a line: BSK_3C_Vis: BioMAP Diversity Plus: 3C Assay for Morphology Visualization (AID 2283025).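 Further: light microscopy image of cell morphology used as background control; fitted both ways so gain or loss versus DMSO counts.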 The settings on record: primary human endothelial cells (HUVEC). An outline of the steps:
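Chemicals were added to primary human umbilical vein endothelium, cells were incubated 24 h, and morphology was then visualized by light microscopy. Gain or loss of signal was fitted bidirectionally relative to DMSO.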

Several values for one entry are separate records, joined by “and”; a condition that tells them apart may be missing. Equal entries are not always repeated. Records with an inconclusive call do not appear. The source holds several records for some structures; these can differ, active in one and inactive in another. Activity calls are given as the source filed them. How the source made its calls, unless noted: active means hit-call score of the fitted dose curve at least 0.9, where 1 is the maximum; inactive means score below 0.9.

Chain of human Thyroid Receptor alpha (THRa1), THRA (gene 7067) (P10827 whole entry, looked up, the tested form may be a part): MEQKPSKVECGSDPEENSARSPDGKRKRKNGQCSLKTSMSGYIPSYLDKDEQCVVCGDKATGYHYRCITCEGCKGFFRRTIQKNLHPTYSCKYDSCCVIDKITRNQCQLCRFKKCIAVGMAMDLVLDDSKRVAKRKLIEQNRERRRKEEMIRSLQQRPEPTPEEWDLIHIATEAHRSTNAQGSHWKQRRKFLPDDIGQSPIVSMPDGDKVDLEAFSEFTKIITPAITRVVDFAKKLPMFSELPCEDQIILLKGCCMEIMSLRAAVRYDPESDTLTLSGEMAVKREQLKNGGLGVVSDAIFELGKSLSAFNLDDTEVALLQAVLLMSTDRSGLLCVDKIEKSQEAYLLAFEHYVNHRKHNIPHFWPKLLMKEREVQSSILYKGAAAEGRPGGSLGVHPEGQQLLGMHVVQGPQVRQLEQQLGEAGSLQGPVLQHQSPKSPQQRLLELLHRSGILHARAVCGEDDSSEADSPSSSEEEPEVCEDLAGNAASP
Chain of human Retinoid X Receptor beta (RXRb), RXRB (gene 6257) (P28702 whole entry, looked up, the tested form may be a part): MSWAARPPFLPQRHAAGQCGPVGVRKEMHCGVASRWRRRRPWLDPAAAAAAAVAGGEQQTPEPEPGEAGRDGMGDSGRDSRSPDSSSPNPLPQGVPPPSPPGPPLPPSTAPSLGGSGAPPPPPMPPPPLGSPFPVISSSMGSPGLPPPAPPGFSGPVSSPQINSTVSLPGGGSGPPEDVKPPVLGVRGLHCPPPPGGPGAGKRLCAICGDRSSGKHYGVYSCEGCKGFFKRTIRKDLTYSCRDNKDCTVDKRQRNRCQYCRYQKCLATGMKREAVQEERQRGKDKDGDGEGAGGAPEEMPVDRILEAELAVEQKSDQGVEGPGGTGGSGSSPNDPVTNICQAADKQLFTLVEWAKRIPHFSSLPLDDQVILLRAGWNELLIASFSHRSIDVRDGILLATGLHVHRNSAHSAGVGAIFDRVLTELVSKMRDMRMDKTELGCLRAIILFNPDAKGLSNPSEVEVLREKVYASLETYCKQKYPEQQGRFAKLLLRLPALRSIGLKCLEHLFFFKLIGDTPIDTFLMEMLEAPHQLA
Chain of human Vitamin D Receptor (VDR), VDR (gene 7421) (P11473 whole entry, looked up, the tested form may be a part): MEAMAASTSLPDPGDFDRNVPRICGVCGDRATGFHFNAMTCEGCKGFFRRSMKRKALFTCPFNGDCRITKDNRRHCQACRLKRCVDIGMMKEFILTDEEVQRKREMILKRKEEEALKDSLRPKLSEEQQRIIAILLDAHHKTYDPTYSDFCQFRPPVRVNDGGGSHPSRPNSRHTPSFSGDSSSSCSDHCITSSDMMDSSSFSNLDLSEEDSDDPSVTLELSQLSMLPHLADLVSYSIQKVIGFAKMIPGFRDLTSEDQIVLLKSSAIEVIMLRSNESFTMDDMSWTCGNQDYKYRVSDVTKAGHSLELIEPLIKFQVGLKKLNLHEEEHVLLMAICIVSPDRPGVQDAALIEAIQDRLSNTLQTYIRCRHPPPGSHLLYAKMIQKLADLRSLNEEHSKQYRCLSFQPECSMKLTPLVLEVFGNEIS
Chain of human Retinoic Acid Receptor gamma (RARg), RARG (gene 5916) (P13631 whole entry, looked up): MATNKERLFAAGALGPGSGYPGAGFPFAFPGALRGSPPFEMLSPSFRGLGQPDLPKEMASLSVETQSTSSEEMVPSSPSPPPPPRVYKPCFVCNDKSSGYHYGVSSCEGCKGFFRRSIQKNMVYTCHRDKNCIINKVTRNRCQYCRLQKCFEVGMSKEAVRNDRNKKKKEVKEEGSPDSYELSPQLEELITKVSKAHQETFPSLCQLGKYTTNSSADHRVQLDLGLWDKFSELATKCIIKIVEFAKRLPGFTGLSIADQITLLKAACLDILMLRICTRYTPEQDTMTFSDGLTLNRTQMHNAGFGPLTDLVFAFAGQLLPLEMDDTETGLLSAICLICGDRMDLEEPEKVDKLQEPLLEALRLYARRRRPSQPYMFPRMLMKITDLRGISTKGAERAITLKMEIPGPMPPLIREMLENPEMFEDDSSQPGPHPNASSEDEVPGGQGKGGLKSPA
Chain of Retinoic acid receptor RXR-alpha (Homo sapiens) (P19793 whole entry, looked up, the tested form may be a part): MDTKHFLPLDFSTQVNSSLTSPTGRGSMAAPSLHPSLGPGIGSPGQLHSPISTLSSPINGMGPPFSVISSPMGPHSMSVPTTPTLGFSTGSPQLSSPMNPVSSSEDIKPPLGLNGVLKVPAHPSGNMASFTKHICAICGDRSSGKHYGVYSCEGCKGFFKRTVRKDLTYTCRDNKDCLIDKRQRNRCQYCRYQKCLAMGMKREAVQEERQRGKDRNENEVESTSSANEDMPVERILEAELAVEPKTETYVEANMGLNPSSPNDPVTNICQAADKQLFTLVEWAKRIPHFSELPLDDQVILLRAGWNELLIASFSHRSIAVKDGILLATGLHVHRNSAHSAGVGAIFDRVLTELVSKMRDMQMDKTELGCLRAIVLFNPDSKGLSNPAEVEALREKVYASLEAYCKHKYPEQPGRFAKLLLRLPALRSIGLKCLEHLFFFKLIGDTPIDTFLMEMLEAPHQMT
Chain of E-selectin (Homo sapiens) (P16581 whole entry, looked up): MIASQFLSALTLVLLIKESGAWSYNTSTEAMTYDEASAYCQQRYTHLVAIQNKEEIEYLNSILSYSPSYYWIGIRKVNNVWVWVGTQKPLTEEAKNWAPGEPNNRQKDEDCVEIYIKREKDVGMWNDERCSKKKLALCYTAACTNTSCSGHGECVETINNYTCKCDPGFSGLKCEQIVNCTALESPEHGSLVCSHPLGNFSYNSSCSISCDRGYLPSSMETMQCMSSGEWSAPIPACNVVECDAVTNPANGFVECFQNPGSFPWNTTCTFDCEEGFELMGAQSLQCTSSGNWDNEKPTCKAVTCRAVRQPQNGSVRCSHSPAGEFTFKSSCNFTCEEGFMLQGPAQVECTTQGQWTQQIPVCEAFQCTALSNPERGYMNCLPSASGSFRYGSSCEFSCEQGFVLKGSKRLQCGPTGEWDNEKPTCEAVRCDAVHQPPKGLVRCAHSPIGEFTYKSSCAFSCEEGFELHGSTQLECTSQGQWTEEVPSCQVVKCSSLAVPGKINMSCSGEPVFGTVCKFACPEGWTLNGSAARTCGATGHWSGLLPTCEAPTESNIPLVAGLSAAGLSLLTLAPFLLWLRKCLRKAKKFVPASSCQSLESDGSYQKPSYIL
Chain of human RAR-related Orphan Receptor gamma (RORg), RORC (gene 6097) (P51449 whole entry, looked up, the tested form may be a part): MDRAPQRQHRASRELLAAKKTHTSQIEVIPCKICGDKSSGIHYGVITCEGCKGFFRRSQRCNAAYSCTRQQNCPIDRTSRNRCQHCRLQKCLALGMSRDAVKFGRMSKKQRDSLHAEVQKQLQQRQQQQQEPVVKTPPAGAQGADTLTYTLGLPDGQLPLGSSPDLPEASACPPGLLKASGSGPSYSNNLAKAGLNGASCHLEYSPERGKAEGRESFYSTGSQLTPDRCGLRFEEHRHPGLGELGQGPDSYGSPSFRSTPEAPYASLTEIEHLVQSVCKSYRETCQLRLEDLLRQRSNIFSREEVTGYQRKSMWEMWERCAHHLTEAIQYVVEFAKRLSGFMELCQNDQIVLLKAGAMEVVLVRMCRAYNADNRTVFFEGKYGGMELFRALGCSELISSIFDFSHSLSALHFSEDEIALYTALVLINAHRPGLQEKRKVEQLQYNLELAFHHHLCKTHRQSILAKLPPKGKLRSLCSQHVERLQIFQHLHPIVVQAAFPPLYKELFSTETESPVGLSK

On to `FC(F)(F)C(F)(C(F)(F)F)C(F)(F)C(F)(F)CC1CO1` (stereo not given), for which the molecule was called inactive in assay [1], in [2], in assay [3], in assay [4], in [5] and in assay [6]. For the same molecule, the outcome in assay [7], in assay [8], in assay [9], in [10], in assay [11] and in [12] was inactive. For the same molecule, the result in [13], in assay [14], in assay [15] and in assay [16] was inactive. The AC50 in assay [12] is 2.33 µM (active).
Regarding `O=C(O)C(F)(OC(F)(F)C(F)(F)C(F)(F)F)C(F)(F)F` (stereo not given), the molecule was called inactive in assay [1], in assay [17], in assay [2], in assay [18], in assay [3] and in [4]. The result in [5], in assay [6], in assay [7], in assay [8], in [9] and in assay [10] was inactive. For the same molecule, the result in assay [11], in assay [12], in assay [13], in [14], in [15] and in [16] was inactive. The AC50 in [6] was 49.3 µM (active); in assay [8], 5.95 µM (active); in [12] it was 10.7 µM (active).
As to `CC(C)(C)N(NC(=O)c1ccc(Cl)cc1)C(=O)c1ccccc1`, the result in assay [1], in assay [18] and in assay [10] was inactive.
As to `CCCCCCCc1ccc(O)cc1`, the outcome in assay [1], in assay [17], in assay [2], in assay [18], in assay [3] and in assay [10] was inactive. Also, the outcome in [16] was inactive. The AC50 was 11.1 µM (active) and 48.7 µM (active) in assay [18]; 35.2 µM (active) in [4]; 35.7 µM (active) in assay [5]; 37.6 µM (active) in assay [6]; 25.3 µM (active) in assay [7]; 38.1 µM (active) in assay [8]. For the same molecule, the half-maximal activity concentration (AC50) is 38.4 µM (active) in [9]; 37.5 µM (active) in assay [12]; 22.3 µM (active) in [19]; 30.9 µM (active) in [13]; 36.1 µM (active) in assay [14]; 38.1 µM (active) in [15].

By AC50 is commonly meant the midpoint of the concentration-response curve, whichever way the signal moves.
